This is part of a sample that, as a whole, favours compounds with a hit. Of some 83,000 tested, about 20% had one in any assay.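 Method: cells in 96-well plates; compound added at one concentration; 48 h incubation; percent growth measured; values under 10 scored active.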 Values without a mark were called inactive. The source made the active and inactive calls.
Each compound was assayed on RPMI-8226 leukemia (assay: NCI-60 one-dose screen, 48 h (100 = growth as untreated, 0 = no growth, -100 = all killed)). Settings: 10 µM unless noted.

| SMILES | growth |
| --- | --- |
| CCOC(=O)C1=C(C)NC(C)=C(C(=O)OCC)C1(C)C | 94.8% |
| COc1ccc(C(=O)N2NC(=O)/C(=C/c3ccc(Br)cc3)N=C2c2ccccc2)cc1 | 71.7% |
| O=C(Nc1cccc(-n2cc(-c3ccncc3)c(-c3ccc(Cl)c(O)c3)n2)c1)Nc1cccc(C(F)(F)F)c1 | 1.63% (active) |
| COC(OC)c1ccccc1 | 121% |
| COc1ccc(NC(=O)c2c(Nc3ccc(OC)cc3OC)n[nH]c2N)c(OC)c1 | 91% |
| O=C(C1=Cc2cc3ccccc3n2Cc2cnnn21)c1ccccc1 | 53.1% |
| CN(C)c1oc(C2OC2c2ccccc2)nc1C#N (centres undefined) | 98.3% |
| COc1cccc(-c2cc3c(O)cc(C#N)cc3[nH]2)c1 | 36.1% |
| CN(C[C@H]1Cc2c(cccc2N2CCN(Cc3ccccn3)CC2)CN1)[C@H]1CCCc2cccnc21 | 64.5% |
| COc1ccc(-n2c(=O)sc3c(Cl)nc(C)nc32)c(OC)c1 | 106% |
| O=C(Nc1ccc(Cl)c(Cl)c1)NS(=O)(=O)c1cnccc1Oc1ccc(F)cc1 | -40.7% (active) |
| S=C(S)NCCc1c[nH]c2ccccc12 | 92.4% |
| COc1ccc(Nc2[nH]n3c(=O)cc(-c4ccccc4)nc3c2C(=O)Nc2ccc(C)cc2)c(OC)c1 | 108% |
| COc1ccc(-n2c(=S)sc3c(Cl)nc(C)nc32)c(OC)c1 | 22.6% |
| COc1ccc(-c2ccc(C)n2-c2ccc(-c3nc4ccccc4s3)cc2)cc1 | 70.4% |
| COc1cc(/C(C#N)=C/c2ccc3c(c2OC)OCO3)cc2c1OCO2 | 32.3% |

| SMILES | growth |
| --- | --- |
| Cc1ccc2ccccc2c1C[n+]1ccccc1 | 80.9% |
| O=C(CSc1nc2ccccc2[nH]1)Nc1ccc(-c2nc3ccccc3s2)c(Cl)c1 | 28.9% |
| O=c1ccn(-c2ncnc3nc[nH]c23)cc1 | 76.4% |
| CN(C[C@H]1Cc2c(cccc2N2CCN(c3ncccn3)CC2)CN1)[C@H]1CCCc2cccnc21 | 27.1% |
| COc1ccc(Nc2nn3c(-c4ccccc4)cc(-c4ccccc4)nc3c2C(N)=O)c(OC)c1 | 71.8% |
| COc1cc(-c2nn(-c3cccc(NC(=O)Nc4cccc(C(F)(F)F)c4)c3)cc2-c2ccncc2)ccc1Cl | -14.8% (active) |
| COc1ccc(C2C=C(c3ccc(Cl)cc3)N=C3SC=C(C)N32)c(Br)c1 (centres undefined) | 14.9% |
| O=C1C2(c3ccccc3)C(c3ccccc3)=C(c3ccccc3)C1(c1ccccc1)C1CC=CC12 (centres undefined) | 50.2% |
| CC(=O)Oc1csc(N(C(C)=O)c2cccc(C(F)(F)F)c2)n1 | 75.8% |
| COc1ccc(C2C=C(c3ccc(OC)c(OC)c3)N=C3SC=C(C)N32)c(Br)c1 (centres undefined) | 102% |
| CCC(=O)OC1=CN2C(=NC(c3ccc(N)cc3)=CC2c2cc(OC)c(OC)c(OC)c2)S1 (centres undefined) | 17.9% |
| CCCCCCCC/C=C/CCCCCCCC1=NC(C)(C)CN1C(C)(C)CO | -21.7% (active) |
| CN(C)c1cccc2c(S(=O)(=O)/N=C(\N)Nc3nc4ccccc4s3)cccc12 | 62% |
| N/C(=N\S(=O)(=O)c1ccccc1)Nc1nc2ccccc2s1 | 88.6% |
| COc1ccc(Nc2[nH]n3c(=O)cc(C)nc3c2C(N)=O)c(OC)c1 | 102% |

These compounds were tested on OVCAR-8 ovarian in the same assay as above. Settings: 10 µM unless noted.

| SMILES | growth |
| --- | --- |
| CCOC(=O)C1=C(C)NC(C)=C(C(=O)OCC)C1(C)C | 102% |
| Cc1[nH]c2ccc(F)cc2c1CCNC(=O)C1CCN(C(=O)c2ccccc2)C1 (centres undefined) | 101% [25 µM] |
| COc1ccc(C(=O)N2NC(=O)/C(=C/c3ccc(Br)cc3)N=C2c2ccccc2)cc1 | 78.4% |
| Cc1ccc(-c2cc3nc(-c4ccccc4)nc(C(Cl)Cl)n3n2)cc1 | -25.5% (active) |
| O=C(Nc1cccc(-n2cc(-c3ccncc3)c(-c3ccc(Cl)c(O)c3)n2)c1)Nc1cccc(C(F)(F)F)c1 | 10.6% |
| COC(OC)c1ccccc1 | 98.9% |
| COc1ccc(NC(=O)c2c(Nc3ccc(OC)cc3OC)n[nH]c2N)c(OC)c1 | 96.4% |
| CC(C)(C)n1cc(-c2ccnc(NCCCNS(=O)(=O)c3ccc(F)cc3)c2)c(-c2cccc(O)c2)n1 | 51.5% |
| O=C(C1=Cc2cc3ccccc3n2Cc2cnnn21)c1ccccc1 | 51.8% |
| N=C(N)c1ccc(-c2ccc(-c3cncc4ccccc34)s2)cc1F | -51.6% (active) |
| c1cc(C2=N[C@@H]3c4ccccc4C[C@@H]3O2)nc(C2=N[C@@H]3c4ccccc4C[C@@H]3O2)c1 | 106% |
| CN(C)c1oc(C2OC2c2ccccc2)nc1C#N (centres undefined) | 85.4% |
| COc1cccc(-c2cc3c(O)cc(C#N)cc3[nH]2)c1 | 106% |
| c1ccc(-c2nc(N3CCNCC3)c3nc(-c4ccccc4)oc3n2)cc1 | -30.5% (active) |
| CN(C[C@H]1Cc2c(cccc2N2CCN(Cc3ccccn3)CC2)CN1)[C@H]1CCCc2cccnc21 | 42.7% |
| COc1ccc(-n2c(=O)sc3c(Cl)nc(C)nc32)c(OC)c1 | 56.9% |
| O=C(Nc1ccc(Cl)c(Cl)c1)NS(=O)(=O)c1cnccc1Oc1ccc(F)cc1 | 55.4% |
| S=C(S)NCCc1c[nH]c2ccccc12 | 95.9% |
| COc1ccc(Nc2[nH]n3c(=O)cc(-c4ccccc4)nc3c2C(=O)Nc2ccc(C)cc2)c(OC)c1 | 79.4% |

| SMILES | growth |
| --- | --- |
| COc1ccc(-n2c(=S)sc3c(Cl)nc(C)nc32)c(OC)c1 | 0.172% (active) |
| COc1ccc(-c2ccc(C)n2-c2ccc(-c3nc4ccccc4s3)cc2)cc1 | 95.8% |
| COc1cc(/C(C#N)=C/c2ccc3c(c2OC)OCO3)cc2c1OCO2 | 28.8% |
| Cc1ccc2ccccc2c1C[n+]1ccccc1 | 91.7% |
| COc1ccc(-c2ccc(-c3ccc(-c4ccc(C(=N)N)cc4)s3)s2)cc1OC | 101% |
| O=C(CSc1nc2ccccc2[nH]1)Nc1ccc(-c2nc3ccccc3s2)c(Cl)c1 | -9.6% (active) |
| O=c1ccn(-c2ncnc3nc[nH]c23)cc1 | 101% |
| CN(C[C@H]1Cc2c(cccc2N2CCN(c3ncccn3)CC2)CN1)[C@H]1CCCc2cccnc21 | 30% |
| COc1ccc(Nc2nn3c(-c4ccccc4)cc(-c4ccccc4)nc3c2C(N)=O)c(OC)c1 | 27.8% |
| COc1cc(-c2nn(-c3cccc(NC(=O)Nc4cccc(C(F)(F)F)c4)c3)cc2-c2ccncc2)ccc1Cl | -36.2% (active) |
| COc1ccc(C2C=C(c3ccc(Cl)cc3)N=C3SC=C(C)N32)c(Br)c1 (centres undefined) | 18.6% |
| O=C1C2(c3ccccc3)C(c3ccccc3)=C(c3ccccc3)C1(c1ccccc1)C1CC=CC12 (centres undefined) | 87.5% |
| CC(=O)Oc1csc(N(C(C)=O)c2cccc(C(F)(F)F)c2)n1 | 94.1% |
| COc1ccc(C2C=C(c3ccc(OC)c(OC)c3)N=C3SC=C(C)N32)c(Br)c1 (centres undefined) | 99.2% |
| CCC(=O)OC1=CN2C(=NC(c3ccc(N)cc3)=CC2c2cc(OC)c(OC)c(OC)c2)S1 (centres undefined) | 36.6% |
| CCCCCCCC/C=C/CCCCCCCC1=NC(C)(C)CN1C(C)(C)CO | 37.1% |
| CN(C)c1cccc2c(S(=O)(=O)/N=C(\N)Nc3nc4ccccc4s3)cccc12 | 70.6% |
| N/C(=N\S(=O)(=O)c1ccccc1)Nc1nc2ccccc2s1 | 87.6% |
| COc1ccc(Nc2[nH]n3c(=O)cc(C)nc3c2C(N)=O)c(OC)c1 | 97.4% |
